Inconclusive results are not listed. Unmarked numbers belong to inactive results. The source made the active and inactive calls. Calls follow the shape of the dose curve; as a rule, active = well fitted inhibition curve with a large enough effect; inconclusive = small, poorly fitted or top-dose-only effect; inactive = flat fitted curve, though single readings scatter.

This is an account of results in PubChem BioAssay (NCATS).

The nature of test [1]: qHTS profiling for inhibitors of Plasmodium falciparum proliferation (AID 504749). Also: nearly all actives have a fitted effect of over 60% in size.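 As to activity, negative = inhibition: 0% = DMSO vehicle and full inhibition = artemisinin control.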 As to conditions: P. falciparum in erythrocytes, SYBR Green DNA, 72 h. The method in brief:
(§1)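 Three-day growth assay of blood-stage parasites in erythrocytes (0.3% parasitemia, 2.5% hematocrit) at 37 C, 5% CO2, quantified by SYBR Green DNA staining after overnight detergent lysis.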

A further test deals with 3D7. Described as above. Particulars: P. falciparum in erythrocytes, SYBR Green DNA, 72 h; series mostly up to 28.7 µM. The gist of the method: as §1
Another test relates to 7G8. The description is as above. Particulars: P. falciparum in erythrocytes, SYBR Green DNA, 72 h; series mostly up to 28.7 µM. The method in brief:
as §1

A further test relates to AA1029. Described as above. Particulars: P. falciparum in erythrocytes, SYBR Green DNA, 72 h; series mostly up to 28.7 µM. The gist of the method: as §1
A further test deals with AS120. Described as above. Particulars: P. falciparum in erythrocytes, SYBR Green DNA, 72 h; series mostly up to 28.7 µM. The method in brief:
as §1

Where [2] appears, read: at 12.8 µM (top of the series), parasite line A.
Setting [3] is: at 12.8 µM (top of the series), parasite line B.
Where [4] appears, read: at 28.7 µM (top of the series), parasite line A.
Where [5] appears, read: at 28.7 µM (top of the series), parasite line B.
Potency is read from the fitted curve at half-maximal effect.

With `Cc1c(-c2ccccc2)oc2c(C(=O)OCCN3CCCCC3)cccc2c1=O`, the figures for the activity, negative = inhibition in test [1] (setting [2]) and in test [1] (setting [3]) were 0.972% and 6.11%, respectively. In addition, the Potency entry with 3D7, in the test with 7G8, with AA1029 and in the test with AS120 was “inactive” in each case.

Regarding `CC(=O)Nc1ncc([N+](=O)[O-])s1`, the activity, negative = inhibition in test [1] (setting [4]) is 11.2%; in test [1] (setting [5]), 9.19%. For the same molecule, the Potency entry with 3D7, with 7G8, in the test with AA1029 and with AS120 was “inactive” in each case.

Consider `CCOC(=O)c1ccc(N)cc1`, for which the activity, negative = inhibition in test [1] (setting [2]) is 6.05%; in test [1] (setting [3]) it was 7.01%. In addition, the Potency entry with 3D7, in the test on 7G8, in the test on AA1029 and with AS120 was “inactive” each time.

As to `C/C=C/c1ccc(O)c(OC)c1`, the activity, negative = inhibition in test [1] (setting [4]) is 3.92%; in test [1] (setting [5]), -10.3%. Further, the Potency result in the test with 3D7, with AA1029 and in the test on AS120 was “inactive” throughout. The Potency in the test on 7G8 is 10000 nM (active).

For `O=S(=O)(O)c1ccc(O)cc1`, the activity, negative = inhibition in test [1] (setting [4]) is 4.42%; in test [1] (setting [5]) it was -3.84%. Further, the Potency result in the test with 3D7, in the test on 7G8, with AA1029 and with AS120 was “inactive” in each case.

With `O=C1C(=O)c2ccccc2C(O)=C1C1CCC(c2ccc(Cl)cc2)CC1` (centres undefined), the Potency in test [1] (parasite line A) was 1.4 nM (active); in test [1] (parasite line B), 3.2 nM (active); with 3D7, 3.2 nM (active); in the test with 7G8, 1.1 nM (active); in the test with AA1029, 3.2 nM (active); in the test with AS120, 4 nM (active).

Take `CC(C)Cc1ccc(CC(=O)O)cc1`: the figures for the activity, negative = inhibition in test [1] (setting [4]) and in test [1] (setting [5]) were 5.78% and 6.05%, respectively. Further, the Potency result in the test with 3D7, with 7G8, with AA1029 and in the test on AS120 was “inactive” each time.

On to `CCN(CC)CCNC(=O)c1cc(Br)c(N)cc1OC`, for which the figures for the activity, negative = inhibition in test [1] (setting [4]) and in test [1] (setting [5]) were 1.38% and 3.74%, respectively. Also, the Potency entry with 3D7, in the test on 7G8, in the test with AA1029 and in the test with AS120 was “inactive” throughout.

Take `CCCCCCCCCCCCCC(=O)OC(C)C`: the activity, negative = inhibition was 2.55% in test [1] (setting [4]) and 10.9% in test [1] (setting [5]). Besides, the Potency result with 3D7, with 7G8, with AA1029 and in the test on AS120 was “inactive” throughout.

As to `FC(F)(F)C(F)(F)C(F)(F)C(F)(F)C(F)(F)C(F)(F)C(F)(F)C(F)(F)Br`, the results for the activity, negative = inhibition in test [1] (setting [4]) and in test [1] (setting [5]) were 2.77% and -1.15%, respectively. The Potency entry in the test with 3D7, with 7G8, with AA1029 and with AS120 was “inactive” throughout.

Regarding `Cc1cccc(C)c1NC(=O)CN1CCCCCC1`, the activity, negative = inhibition in test [1] (setting [4]) was 14.8%; in test [1] (setting [5]), 4.72%. Also, the Potency entry with 3D7, with 7G8, in the test with AA1029 and in the test on AS120 was “inactive” each time.

For the molecule `NS(=O)(=O)c1ccc(Cl)c(S(N)(=O)=O)c1`, the activity, negative = inhibition in test [1] (setting [4]) was 8.67%; in test [1] (setting [5]), 14.1%. Also, the Potency entry in the test with 3D7, in the test with 7G8, with AA1029 and in the test with AS120 was “inactive” throughout.

Turning to `OC[C@H]1O[C@@H]2O[C@H]3[C@H](O)[C@@H](O)[C@@H](O[C@H]4[C@H](O)[C@@H](O)[C@@H](O[C@H]5[C@H](O)[C@@H](O)[C@@H](O[C@H]6[C@H](O)[C@@H](O)[C@@H](O[C@H]7[C@H](O)[C@@H](O)[C@@H](O[C@H]8[C@H](O)[C@@H](O)[C@@H](O[C@H]1[C@H](O)[C@H]2O)O[C@@H]8CO)O[C@@H]7CO)O[C@@H]6CO)O[C@@H]5CO)O[C@@H]4CO)O[C@@H]3CO`, the activity, negative = inhibition is 8.7% in test [1] (setting [4]) and 8.53% in test [1] (setting [5]). Moreover, the Potency entry with 3D7, in the test with 7G8, in the test with AA1029 and in the test with AS120 was “inactive” each time.

As for `COc1cc(NS(=O)(=O)c2ccc(N)cc2)ncn1`, the figures for the activity, negative = inhibition in test [1] (setting [2]) and in test [1] (setting [3]) were 3.14% and 1.14%, respectively. In addition, the Potency entry in the test on 3D7, with 7G8, in the test on AA1029 and in the test on AS120 was “inactive” each time.

Consider `O=C(Nc1ccc([N+](=O)[O-])cc1)Nc1ccc([N+](=O)[O-])cc1`, for which the activity, negative = inhibition is 3.88% in test [1] (setting [4]) and -6.66% in test [1] (setting [5]). For the same molecule, the Potency in the test on 3D7 is 7080 nM (active); with 7G8, 1410 nM (active). Further, the Potency entry in the test with AA1029 and in the test on AS120 was “inactive” throughout.

Take `C#C[C@]1(O)CC[C@H]2[C@@H]3CCC4=Cc5oncc5C[C@]4(C)[C@H]3CC[C@@]21C`: the activity, negative = inhibition in test [1] (setting [4]) was -28.2%; in test [1] (setting [5]) it was -11.7%. Also, the Potency result in the test on 3D7, in the test on 7G8, in the test on AA1029 and in the test with AS120 was “inactive” throughout.

Regarding `N#CCC(=O)NN`, the results for the activity, negative = inhibition in test [1] (setting [4]) and in test [1] (setting [5]) were 10.6% and 7.8%, respectively. The Potency entry with 3D7, with 7G8, in the test with AA1029 and in the test on AS120 was “inactive” throughout.

For the molecule `Cc1ccc(S(=O)(=O)NC(=O)NC2CCCC2)cc1`, the activity, negative = inhibition in test [1] (setting [4]) is 11.1%; in test [1] (setting [5]), 9.92%. Besides, the Potency entry with 3D7, with 7G8, with AA1029 and with AS120 was “inactive” throughout.

As for `Nc1ccc(S(=O)(=O)Nc2cnc3ccccc3n2)cc1`, the activity, negative = inhibition in test [1] (setting [4]) was -3.4%; in test [1] (setting [5]) it was -11.6%. The Potency entry in the test with 3D7, in the test on 7G8, in the test with AA1029 and in the test on AS120 was “inactive” each time.
